Data reported in the supplement of paper PMC11732987, “Enantioselective OTUD7B fragment discovery through chemoproteomics screening and high-throughput optimisation” (Communications Chemistry, 2025).

Tests used:
Test in all cases: log2 ratio of Biotin-Ahx-Ub-VS probe labelling (fragment/DMSO); higher = less target engagement (more negative = stronger competition), active = hit call of the paper (q ≤ 0.05, log2 ratio ≤ -1)
Settings in all cases: compound concentration: 200 uM; treatment time: 3 h
ALG13 = target: T1, ALG13 (UniProt Q9NP73)
T1 sequence (whole entry): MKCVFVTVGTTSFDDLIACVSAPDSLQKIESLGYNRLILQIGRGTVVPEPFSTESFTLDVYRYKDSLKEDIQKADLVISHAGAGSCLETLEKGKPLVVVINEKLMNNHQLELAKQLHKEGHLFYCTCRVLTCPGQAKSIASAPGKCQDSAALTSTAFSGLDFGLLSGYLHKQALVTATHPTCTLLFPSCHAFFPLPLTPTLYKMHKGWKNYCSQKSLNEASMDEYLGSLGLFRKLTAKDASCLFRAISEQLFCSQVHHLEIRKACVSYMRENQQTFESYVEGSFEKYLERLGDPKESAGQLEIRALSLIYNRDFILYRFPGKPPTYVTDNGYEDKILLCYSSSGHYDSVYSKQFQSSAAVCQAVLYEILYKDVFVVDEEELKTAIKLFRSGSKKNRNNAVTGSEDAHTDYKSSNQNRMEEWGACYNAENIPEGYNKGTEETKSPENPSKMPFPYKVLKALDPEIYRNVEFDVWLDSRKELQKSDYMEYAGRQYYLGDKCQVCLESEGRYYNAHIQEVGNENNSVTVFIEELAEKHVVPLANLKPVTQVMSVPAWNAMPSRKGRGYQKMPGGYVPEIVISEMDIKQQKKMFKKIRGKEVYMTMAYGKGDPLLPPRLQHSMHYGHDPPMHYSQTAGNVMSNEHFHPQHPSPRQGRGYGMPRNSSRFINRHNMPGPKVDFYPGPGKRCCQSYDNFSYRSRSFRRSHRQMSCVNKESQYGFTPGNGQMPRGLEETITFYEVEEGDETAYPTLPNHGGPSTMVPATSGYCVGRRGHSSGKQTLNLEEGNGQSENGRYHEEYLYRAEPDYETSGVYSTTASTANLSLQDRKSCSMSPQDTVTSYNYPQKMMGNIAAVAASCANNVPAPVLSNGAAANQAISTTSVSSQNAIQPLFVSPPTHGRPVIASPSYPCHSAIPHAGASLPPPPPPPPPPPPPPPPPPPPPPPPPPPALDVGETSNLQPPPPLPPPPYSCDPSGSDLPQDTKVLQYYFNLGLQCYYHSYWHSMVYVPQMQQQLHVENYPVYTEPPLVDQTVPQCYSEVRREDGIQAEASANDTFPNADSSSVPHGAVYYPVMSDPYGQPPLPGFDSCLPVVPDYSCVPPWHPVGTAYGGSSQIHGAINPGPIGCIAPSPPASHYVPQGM
How it was run: (§1)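 HEK293T lysate (495 µg per sample, in Tris/CHAPS/IGEPAL buffer with protease inhibitors) was exposed in triplicate for 3 h to fragment at 200 µM or to vehicle, then to Biotin-Ahx-Ub-VS at 0.5 µM final for 1 h. Labelled DUBs were enriched on NeutrAvidin, digested with LysC and trypsin, and analysed by diaPASEF LC-MS/MS. Spectronaut label-free quantities were normalised to the global median, and values are average log2 ratios of fragment over vehicle from an unpaired t-test. Only proteins with ≥2 unique peptides were used.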

ATXN3 = ATXN3 (UniProt P54252)
How it was run: as §1

BAP1 = target: T2, BAP1 (UniProt Q92560)
T2 sequence (whole entry): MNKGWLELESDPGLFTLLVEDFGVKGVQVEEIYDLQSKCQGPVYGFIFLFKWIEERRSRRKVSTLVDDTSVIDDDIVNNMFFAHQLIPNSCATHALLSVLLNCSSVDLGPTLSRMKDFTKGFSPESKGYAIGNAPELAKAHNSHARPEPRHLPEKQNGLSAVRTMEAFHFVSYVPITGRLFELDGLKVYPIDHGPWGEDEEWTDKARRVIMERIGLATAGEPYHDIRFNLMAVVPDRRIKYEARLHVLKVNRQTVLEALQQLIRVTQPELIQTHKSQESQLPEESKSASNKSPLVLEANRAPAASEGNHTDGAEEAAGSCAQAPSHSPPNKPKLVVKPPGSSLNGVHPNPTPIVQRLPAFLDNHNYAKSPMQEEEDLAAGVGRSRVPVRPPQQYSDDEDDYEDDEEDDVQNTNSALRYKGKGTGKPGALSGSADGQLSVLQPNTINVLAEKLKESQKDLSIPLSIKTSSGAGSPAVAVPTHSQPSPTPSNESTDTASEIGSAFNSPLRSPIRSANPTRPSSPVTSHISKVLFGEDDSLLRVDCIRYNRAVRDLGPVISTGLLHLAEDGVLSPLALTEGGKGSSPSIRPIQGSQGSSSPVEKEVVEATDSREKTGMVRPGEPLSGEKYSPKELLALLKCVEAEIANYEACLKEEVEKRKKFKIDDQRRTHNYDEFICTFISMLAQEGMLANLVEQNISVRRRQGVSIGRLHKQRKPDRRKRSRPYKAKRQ
How it was run: as §1

EIF3F = EIF3F (UniProt O00303)
How it was run: as §1

EIF3H = EIF3H (UniProt O15372)
How it was run: as §1

FAM105A = target: T3, FAM105A (UniProt Q9NUU6)
T3 sequence (whole entry): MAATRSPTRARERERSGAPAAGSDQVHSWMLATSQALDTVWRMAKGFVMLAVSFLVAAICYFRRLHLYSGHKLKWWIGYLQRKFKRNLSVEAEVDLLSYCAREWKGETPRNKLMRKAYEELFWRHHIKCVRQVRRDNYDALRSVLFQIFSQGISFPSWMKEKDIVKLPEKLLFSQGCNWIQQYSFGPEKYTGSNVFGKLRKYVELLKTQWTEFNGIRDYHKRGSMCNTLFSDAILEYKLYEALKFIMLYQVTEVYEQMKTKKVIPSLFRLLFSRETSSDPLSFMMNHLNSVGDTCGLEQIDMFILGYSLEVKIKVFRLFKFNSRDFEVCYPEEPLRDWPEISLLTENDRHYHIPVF
How it was run: as §1

OTUB1 = OTUB1 (UniProt Q96FW1)
How it was run: as §1

OTUD4 = target: T4, OTUD4 (UniProt Q01804)
T4 sequence (whole entry): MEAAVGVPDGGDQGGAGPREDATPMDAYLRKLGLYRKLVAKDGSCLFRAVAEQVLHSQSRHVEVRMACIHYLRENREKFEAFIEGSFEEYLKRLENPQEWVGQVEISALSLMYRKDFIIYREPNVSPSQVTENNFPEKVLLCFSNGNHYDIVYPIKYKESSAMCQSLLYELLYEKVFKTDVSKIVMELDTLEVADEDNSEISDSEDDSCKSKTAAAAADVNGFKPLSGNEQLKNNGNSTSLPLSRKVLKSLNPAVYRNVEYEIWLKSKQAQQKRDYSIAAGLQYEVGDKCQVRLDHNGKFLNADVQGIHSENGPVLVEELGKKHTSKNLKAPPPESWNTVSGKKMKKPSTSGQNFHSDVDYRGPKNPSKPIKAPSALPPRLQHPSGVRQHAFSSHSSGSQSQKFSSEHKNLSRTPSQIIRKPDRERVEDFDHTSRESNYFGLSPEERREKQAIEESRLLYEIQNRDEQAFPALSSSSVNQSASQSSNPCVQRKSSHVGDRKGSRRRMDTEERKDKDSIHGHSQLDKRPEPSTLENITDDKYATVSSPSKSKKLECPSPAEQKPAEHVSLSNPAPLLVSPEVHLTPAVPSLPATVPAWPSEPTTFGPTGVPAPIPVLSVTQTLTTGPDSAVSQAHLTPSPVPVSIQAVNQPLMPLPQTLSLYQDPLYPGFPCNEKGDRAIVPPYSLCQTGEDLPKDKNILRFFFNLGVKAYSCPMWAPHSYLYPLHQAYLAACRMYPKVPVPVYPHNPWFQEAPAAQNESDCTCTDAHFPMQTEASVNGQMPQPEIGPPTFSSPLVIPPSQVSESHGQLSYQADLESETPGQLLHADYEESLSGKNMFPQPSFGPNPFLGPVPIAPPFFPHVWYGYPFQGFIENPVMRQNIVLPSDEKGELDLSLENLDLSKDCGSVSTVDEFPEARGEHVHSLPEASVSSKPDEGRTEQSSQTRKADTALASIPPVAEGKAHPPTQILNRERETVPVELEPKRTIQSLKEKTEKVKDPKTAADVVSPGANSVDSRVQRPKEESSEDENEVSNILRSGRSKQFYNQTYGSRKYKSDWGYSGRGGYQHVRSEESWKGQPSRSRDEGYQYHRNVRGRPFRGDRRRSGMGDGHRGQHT
How it was run: as §1

OTUD5 = target: T5, OTUD5 (UniProt Q96G74)
T5 sequence (whole entry): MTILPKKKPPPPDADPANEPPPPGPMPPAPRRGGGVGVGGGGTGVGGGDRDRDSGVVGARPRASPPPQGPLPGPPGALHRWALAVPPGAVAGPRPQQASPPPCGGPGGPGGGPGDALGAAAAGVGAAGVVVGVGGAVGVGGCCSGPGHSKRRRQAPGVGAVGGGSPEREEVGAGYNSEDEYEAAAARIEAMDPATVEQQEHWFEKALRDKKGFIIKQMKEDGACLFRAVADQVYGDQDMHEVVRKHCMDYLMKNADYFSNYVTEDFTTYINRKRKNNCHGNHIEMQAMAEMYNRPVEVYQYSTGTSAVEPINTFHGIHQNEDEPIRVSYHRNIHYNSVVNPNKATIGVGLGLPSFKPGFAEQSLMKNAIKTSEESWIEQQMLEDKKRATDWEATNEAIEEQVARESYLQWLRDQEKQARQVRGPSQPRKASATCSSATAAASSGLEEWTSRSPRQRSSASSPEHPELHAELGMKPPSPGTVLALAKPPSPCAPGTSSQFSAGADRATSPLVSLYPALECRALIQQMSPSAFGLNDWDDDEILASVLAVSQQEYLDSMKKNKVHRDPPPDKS
How it was run: as §1

Measured: log2 ratio of Biotin-Ahx-Ub-VS probe labelling

Sequence of EIF3F (O00303 whole entry): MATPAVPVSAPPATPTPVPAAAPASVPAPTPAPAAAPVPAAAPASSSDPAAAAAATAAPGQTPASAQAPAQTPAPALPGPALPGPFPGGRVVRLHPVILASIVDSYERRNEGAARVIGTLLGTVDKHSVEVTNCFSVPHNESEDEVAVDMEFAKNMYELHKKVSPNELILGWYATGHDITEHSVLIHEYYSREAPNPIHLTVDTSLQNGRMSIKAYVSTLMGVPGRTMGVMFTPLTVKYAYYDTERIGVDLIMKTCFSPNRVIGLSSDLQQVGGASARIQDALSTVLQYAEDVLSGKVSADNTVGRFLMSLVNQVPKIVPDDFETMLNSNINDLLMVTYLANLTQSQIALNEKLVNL
Sequence of EIF3H (O15372 whole entry): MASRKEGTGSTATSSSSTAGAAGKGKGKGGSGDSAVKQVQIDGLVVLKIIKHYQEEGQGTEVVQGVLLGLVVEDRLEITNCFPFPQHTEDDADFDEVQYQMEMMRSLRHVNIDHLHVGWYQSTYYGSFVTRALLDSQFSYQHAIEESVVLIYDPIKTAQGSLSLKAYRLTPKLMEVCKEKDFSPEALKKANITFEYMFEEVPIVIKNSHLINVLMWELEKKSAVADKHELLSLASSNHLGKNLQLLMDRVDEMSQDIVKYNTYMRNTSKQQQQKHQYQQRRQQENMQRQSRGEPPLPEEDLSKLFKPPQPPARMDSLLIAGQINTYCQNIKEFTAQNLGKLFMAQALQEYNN
Sequence of ATXN3 (P54252 whole entry): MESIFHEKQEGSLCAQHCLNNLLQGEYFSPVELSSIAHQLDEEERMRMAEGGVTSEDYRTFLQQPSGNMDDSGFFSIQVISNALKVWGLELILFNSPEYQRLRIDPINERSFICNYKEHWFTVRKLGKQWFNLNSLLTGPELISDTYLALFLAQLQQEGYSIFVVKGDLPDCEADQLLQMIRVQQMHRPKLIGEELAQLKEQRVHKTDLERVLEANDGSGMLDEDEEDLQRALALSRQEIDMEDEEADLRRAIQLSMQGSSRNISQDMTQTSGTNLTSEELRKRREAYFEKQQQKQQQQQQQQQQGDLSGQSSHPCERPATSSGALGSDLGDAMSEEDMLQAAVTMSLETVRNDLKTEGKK
Sequence of OTUB1 (Q96FW1 whole entry): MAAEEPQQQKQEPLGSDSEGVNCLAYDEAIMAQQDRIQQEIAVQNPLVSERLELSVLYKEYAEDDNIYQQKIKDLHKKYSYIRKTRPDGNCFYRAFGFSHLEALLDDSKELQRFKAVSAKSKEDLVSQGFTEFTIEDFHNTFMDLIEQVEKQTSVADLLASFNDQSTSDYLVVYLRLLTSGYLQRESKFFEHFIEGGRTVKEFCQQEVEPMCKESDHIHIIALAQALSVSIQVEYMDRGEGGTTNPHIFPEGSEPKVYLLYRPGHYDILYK

Cl.O=C(CCl)NCCN1CCc2ccccc21
active: BAP1 -1.61
inactive: ALG13 -0.000809 | ATXN3 -0.887 | EIF3F -0.106 | EIF3H 0.469 | FAM105A 0.43 | OTUB1 0.169 | OTUD4 -0.775 | OTUD5 -0.79
